# Mdm2-MdmX inh = inhibitors of human Mdm2/MdmX interaction; O15151+Q00987; SaOS-2 split-luciferase Mdm2/MdmX complementation, luminescence; inhibition, % at 8 µM; 330,000 compounds, 3% hits;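 active = inhibition of at least 50% at 8 µM in the primary screen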
# CSC inhib = cancer stem cell inhibition | 300,000 compounds, 1.1% hits | cancer stem cell-like cells viability, luminescence | inhibition, % at 7.5 µM; in the data active = inhibition above about 75%; inconclusive = no clear call, values can overlap the other calls; tested in HMLE shEcad cells
# Beta cell apopt = beta cell apoptosis inhibition; INS-1E cytokine-induced death, ATP luminescence, 48 h; percent of positive-control rescue, neutral wells zero; protection from apoptosis, % (no concentration beside the values); 300,000 compounds, 0.8% hits;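 active = Every replicate reaches about 75%, or at least half do and their mean reaches it too, limit read from the data; inconclusive = At least half of replicates reach the limit but their mean does not; inactive = Under half of replicates reach the limit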;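 note: higher means more ATP so stronger rescue from cytokine killing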
# Calb FLC = C. albicans growth modulation with fluconazole. C. albicans CaCi-2 (fluconazole-resistant clinical isolate) + fluconazole, Alamar Blue growth, 48 h. growth inhibition, % (concentration not given with the values). 300,000 compounds, 0.57% hits. AID 1979;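 active = growth inhibition above about 58% in most replicates, limit read from the data, passing the limit was not always enough; inconclusive = exactly half the replicates above a set limit; inactive = most replicates below a set limit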;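 note: all wells also contain fluconazole at 8 µg/ml as a sub-toxic cotreatment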
# PP5 primary = blocks human protein phosphatase 5 activity; P53041; purified PP5c, OMFP substrate fluorescence; inhibition, % at 6.7 µM; 320,000 compounds, 0.18% hits;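 active = inhibition above the campaign's mean inhibition across all tested compounds plus 3 SD, cut at about 9.5% in these data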
# PP1 counter = blocks human PP1-alpha phosphatase, a PP5 counter-screen; purified PP1alpha, OMFP fluorescence; P62136; 320,000 compounds, 0.9% hits; inhibition, % at 6.7 µM; AID 2235;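 active = inhibition above the mean inhibition of all tested compounds plus 3 SD, computed separately for each screening campaign, cut at about 15% in these data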
# Target sequence (P62136 whole entry, looked up): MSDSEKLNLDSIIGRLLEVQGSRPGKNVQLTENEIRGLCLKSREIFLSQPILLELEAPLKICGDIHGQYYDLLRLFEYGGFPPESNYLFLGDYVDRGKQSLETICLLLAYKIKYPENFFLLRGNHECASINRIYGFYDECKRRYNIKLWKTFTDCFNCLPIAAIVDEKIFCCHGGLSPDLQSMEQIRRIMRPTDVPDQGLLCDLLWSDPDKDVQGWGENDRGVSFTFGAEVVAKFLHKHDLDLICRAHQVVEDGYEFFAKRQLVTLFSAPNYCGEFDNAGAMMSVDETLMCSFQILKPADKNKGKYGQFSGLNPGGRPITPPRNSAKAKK
# PP1 inh confirm = confirmation of human PP1 phosphatase inhibitors; purified PP1alpha, OMFP substrate fluorescence; inhibition, % at 6.7 µM; shares compounds with PP1 counter; 1,900 compounds, 52% hits;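 active = mean PP1 inhibition above a set limit taken from the earlier primary screen, cut at about 15% in these data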
# PP5 counter = counter-screen for PP1 inhibitors: human PP5 phosphatase inhibition; shares compounds with PP1 counter; purified PP5c, OMFP fluorescence; inhibition, % at 6.7 µM; 1,900 compounds, 4% hits;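 active = mean PP5 inhibition over triplicate wells above about 9.5% taken from the earlier PP1 screen, limit read from the data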
# A number is an active result; i = inactive; ? = inconclusive; nt = no result shown. Most compounds without a hit are left out; they make up all but 4.9% or so of the library.
SMILES,Mdm2-MdmX inh,CSC inhib,Beta cell apopt,Calb FLC,PP5 primary,PP1 counter,PP1 inh confirm,PP5 counter
CCCCc1cc(=O)oc2cc(C)cc(OCC(=O)NC(Cc3ccc(Cl)cc3)C(=O)O)c12 (configuration not stated),i,i,i,i,i,i,nt,nt
O=C(COc1ccccc1)Nc1nnc(-c2ccc3c(c2)CCCC3)o1,i,i,i,82,i,26,27,i
CC(=O)NC1C(=O)N(CCN2CCOCC2)c2ccc(Br)cc21 (configuration not stated),i,i,i,i,i,38,38,i
CC1CCC(NC(=O)c2cc3c(s2)CCCC3)CC1 (configuration not stated),i,i,i,i,i,i,nt,nt
CC(=O)NC(CC(=O)OCC(=O)Nc1ccc2c(c1)OCO2)c1ccccc1 (configuration not stated),i,nt,i,i,i,i,nt,nt
O=C(c1ccccc1)N(NC(=O)C(O)(c1ccccc1)c1ccccc1)c1cccc(F)c1,i,i,nt,i,i,i,nt,nt
O=c1cc(-c2ccccc2Cl)oc2c(NS(=O)(=O)c3ccccc3OC(F)(F)F)ccc(O)c12,i,i,i,i,i,24.2,i,i
O=C(COC(=O)/C(=C/c1cccs1)c1cccs1)NC(c1ccccc1)c1ccccc1,i,i,nt,i,i,20,i,i
COc1ccc(C2=CC3=CC(=O)C(C)(O)C(=O)C3=CO2)cc1 (configuration not stated),i,i,i,i,i,17.8,i,i
O=C1CC(=C2c3ccccc3-c3ccccc32)C(=O)N1CCCCN1CCN(c2ccccc2)CC1,i,nt,i,i,i,25.7,27.8,i
CCOC(=O)CSC1=C(C#N)C(c2ccc(Cl)cc2)CC(=O)N1 (configuration not stated),i,i,i,i,i,i,nt,nt
O=C(NCc1ccccn1)c1ccco1,i,i,i,i,i,i,nt,nt
O=C(O)c1ccccc1-c1nc2ccccc2c(=O)n1O,i,i,i,i,i,24.6,29.9,i
C[C@H](CO)N1C[C@H](C)[C@@H](CN(C)C(=O)Nc2ccc(C(F)(F)F)cc2)Oc2ccc(NS(=O)(=O)c3cn(C)cn3)cc2C1=O,i,i,i,nt,nt,nt,nt,nt
Cc1ccc(C)c(NC(=O)CN(C)C(=O)c2ccc3c(=O)n4c(nc3c2)CCC4)c1,i,nt,i,nt,i,i,nt,nt
CN(C)/C=C1/C(=O)N(c2ccc([N+](=O)[O-])cc2)N=C1c1ccccc1,i,i,i,i,i,20,i,i
Cc1ccc(C)c(OCCn2cc(/C=C(/C#N)C(=O)NCC3CCCO3)c3ccccc32)c1 (configuration not stated),i,i,nt,i,i,53,i,i
CC(/C=C1\SC(=S)N(CCC(=O)Nc2cccc(C(=O)O)c2)C1=O)=C\c1ccccc1,i,nt,i,i,i,23,16,i
NC(=O)C1(N2CCCCC2)CCN(C(=S)Nc2ccccc2)CC1,i,i,i,i,i,i,nt,nt
C=Cc1c(C)c2cc3[nH]c(cc4nc(cc5nc(cc1[nH]2)C(C)=C5CCC(=O)O)C(CCC(=O)O)=C4C)c(C)c3C=C,i,i,i,i,i,61.4,41.5,i
[S-]c1nnc(-c2ccc(Br)cc2)n1-c1ccccc1.[Zn+2],i,i,nt,i,i,20,24,i
O=C(c1ccc(-n2cccn2)cc1)N1CCc2c([nH]c3ccccc23)C1c1ccccn1 (configuration not stated),i,i,i,i,i,i,nt,nt
c1ccc(CCCCN2C(Nc3ccccc3)=NC[C@@H]2Cc2ccccc2)cc1,i,i,i,nt,i,i,nt,nt
CNC(=S)NNC(=O)c1cccc(N(C)C)c1,i,i,i,i,i,i,nt,nt
C/C=C/C=C\C(=O)Nc1cccc(C2=NOC3(C2)C[C@H](C(N)=O)N(C(=O)CC#N)C3)c1 (some centres not stated),i,i,i,i,i,19,i,i
SMILES,Mdm2-MdmX inh,CSC inhib,Beta cell apopt,Calb FLC,PP5 primary,PP1 counter,PP1 inh confirm,PP5 counter
CCCN(CC1CC1)c1nc(N)c(C#N)c(CC#N)c1C#N,i,i,i,i,i,i,nt,nt
COc1cnc(-c2ccccn2)nc1Oc1ccccc1Cl,i,i,i,i,i,30,38,i
O=C(O)C(c1ccccc1)N1C(=O)/C(=C\c2ccc(-c3ccccc3Cl)o2)SC1=S (configuration not stated),i,nt,nt,i,i,27.4,36.0,i
Fc1cccc(Cl)c1CSc1ccc(-c2cccnc2)nn1,i,i,i,i,i,58.2,i,i
O=C1OC(Nc2ccc(F)c([N+](=O)[O-])c2)c2ccccc21 (configuration not stated),i,i,i,i,i,i,nt,nt
COc1cccc(=O)c2c(C)n(CC(=O)c3ccccc3)c(C)c12,i,i,i,i,i,23,i,i
Cc1ccc(NC(=O)CN2C(=O)N/C(=C/c3ccccc3OCc3cccc(C(=O)O)c3)C2=O)cc1,i,nt,i,i,i,52,33,i
CNC(=O)CSc1nc2cccnc2n1C1CCCCC1,i,i,i,i,i,i,nt,nt
O=C(CCNc1ccccc1)c1cccc([N+](=O)[O-])c1,i,i,i,i,i,i,nt,nt
O=C(Nc1nnc(-c2ccccc2)o1)c1cc(Cl)sc1Cl,i,i,i,i,i,i,nt,nt
COc1ccc(S(=O)(=O)c2c(C)c(NS(=O)(=O)c3ccccc3)cc(C)c2O)cc1,i,i,i,i,i,21,i,i
CCCn1c(SC(C)C(=O)N2CCOCC2)nc2ccc(Br)cc2c1=O (configuration not stated),i,i,nt,i,i,i,nt,nt
COc1cc2c(cc1OC)CN(C(=O)CCOc1ccccc1C)CC2,i,nt,i,i,i,i,nt,nt
CCOc1ccc(S(=O)(=O)NCCCN2CCOCC2)cc1,i,i,i,i,i,23,i,i
Cc1ccc(N=Nc2ccc(O)c(P(=O)(c3ccccc3)c3ccccc3)c2)cc1,i,i,i,i,i,18,16,i
Cc1ccc2nc(N3C(=O)C(O)=C(C(=O)c4ccco4)C3c3cccs3)sc2c1 (configuration not stated),i,i,i,i,i,28,28,i
COc1ccc(S(=O)(=O)N2CCCC2CNC(=O)C(=O)NCc2ccccc2)cc1 (configuration not stated),i,i,i,i,i,33,i,i
O=c1[nH]c(C2CCCN(S(=O)(=O)c3cccc(Cl)c3)C2)nc2c1nnn2Cc1ccc2c(c1)OCCO2 (configuration not stated),i,i,i,i,i,23.7,i,i
O=C1CNC(=S)N1c1nc2ccccc2s1,i,i,i,i,i,25,i,i
CC(OC(=O)CNC(=O)c1cccs1)C(=O)Nc1ccc(S(N)(=O)=O)cc1 (configuration not stated),i,i,i,i,i,i,nt,nt
C/C(=N\NC(=O)COc1ccc(C)cc1C(C)C)c1ccc(-n2ccnc2)cc1,i,i,i,i,i,18,17,i
